Test results from PubChem BioAssay (Tox21).
Several values for one entry are separate records, joined by “and”; a condition that tells them apart may be missing. Equal values may be shown once. Inconclusive results are not listed. A call without a number means that no potency is given here. More than one record can exist for a structure, and the calls need not agree. Activity calls are given as the source filed them. Unless noted, calls come from the whole dose curve; as a rule, active = well fitted curve in the direction sought with a large enough effect in the repeat runs; inconclusive = weak or mixed curves; inactive = no such curve, though single readings can be large; an effect the other way counts as inactive or inconclusive.

How the values were obtained:
[1] = qHTS assay to identify small molecule antagonists of the estrogen related receptor (ERR) signaling pathway from Tox21 library - cell viability counter screen (AID 1224834); note: nearly all actives have a fitted effect of over 30% in size; note: potency is the fitted concentration of half-maximal effect
Outline: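 ERR cells, 2,000/well; 6 h settle at 37 C/5% CO2; pin-tool compound transfer in DMSO; 17.5 h at 37 C; CellTiter-Fluor, 30 min; fluorescence intensity.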

[2] = target: Luciferin 4-monooxygenase (Photinus pyralis) (UniProt P08659); experiment: qHTS assay to identify small molecule inhibitors of firefly luciferase (AID 1224835); note: nearly all actives have a fitted effect of over 25% in size; note: potency is the fitted concentration of half-maximal effect
Chain of Luciferin 4-monooxygenase (Photinus pyralis) (P08659 whole entry, looked up): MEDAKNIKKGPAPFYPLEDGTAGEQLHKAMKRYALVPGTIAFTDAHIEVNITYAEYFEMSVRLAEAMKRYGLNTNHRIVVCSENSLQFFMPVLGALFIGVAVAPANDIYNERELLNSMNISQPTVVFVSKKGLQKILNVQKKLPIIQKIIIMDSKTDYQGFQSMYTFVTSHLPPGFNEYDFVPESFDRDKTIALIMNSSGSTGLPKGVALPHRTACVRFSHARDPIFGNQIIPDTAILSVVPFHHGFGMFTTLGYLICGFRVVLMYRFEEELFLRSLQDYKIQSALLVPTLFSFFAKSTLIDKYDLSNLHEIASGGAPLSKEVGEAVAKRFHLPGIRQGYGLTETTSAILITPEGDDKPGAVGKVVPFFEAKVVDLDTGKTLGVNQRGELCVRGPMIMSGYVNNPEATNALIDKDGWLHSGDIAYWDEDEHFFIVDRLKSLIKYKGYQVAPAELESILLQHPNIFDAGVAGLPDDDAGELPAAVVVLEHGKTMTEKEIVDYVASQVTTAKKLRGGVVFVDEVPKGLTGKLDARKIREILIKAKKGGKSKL
Outline: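 Inhibition of purified Photinus luciferase is measured by luminescence. Substrate levels (D-luciferin, ATP) sit at their KM values. Each compound is tested in a concentration series.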

[3] = qHTS assay to identify small molecule antagonists of the constitutive androstane receptor (CAR) signaling pathway - cell viability counter screen (AID 1224837); note: nearly all actives have a fitted effect of over 45% in size
Outline: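 Viability was measured with CellTiter-Fluor in a HepG2 line carrying stably transfected hCAR and a CYP2B6-2.2kb construct. Cells were exposed for 23 hr at 37 C to 15 compound concentrations with 50 nM CITCO as agonist.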

[4] = target: Nuclear receptor subfamily 1 group I member 3 (Homo sapiens) (UniProt Q14994); experiment: qHTS assay to identify small molecule antagonists of the constitutive androstane receptor (CAR) signaling pathway (AID 1224838);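 note: HepG2 cells stably expressing hCAR with CYP2B6 luciferase reporter stimulated by CITCO; nearly all actives have a fitted effect of over 40% in size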
Chain of Nuclear receptor subfamily 1 group I member 3 (Homo sapiens) (Q14994 whole entry, looked up): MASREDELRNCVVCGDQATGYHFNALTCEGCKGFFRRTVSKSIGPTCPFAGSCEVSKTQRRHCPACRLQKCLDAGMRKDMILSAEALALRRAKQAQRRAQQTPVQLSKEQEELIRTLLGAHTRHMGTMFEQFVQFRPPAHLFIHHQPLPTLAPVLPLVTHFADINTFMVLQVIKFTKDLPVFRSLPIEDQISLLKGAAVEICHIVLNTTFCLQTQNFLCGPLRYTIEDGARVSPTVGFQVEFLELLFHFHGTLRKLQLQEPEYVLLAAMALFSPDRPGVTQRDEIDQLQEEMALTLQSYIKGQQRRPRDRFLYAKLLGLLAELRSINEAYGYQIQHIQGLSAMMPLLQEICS
Outline: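 Antagonist mode used CITCO at a final 50 nM to activate CAR in human hepatoma HepG2 cells carrying stable hCAR and a 2.2 kb CYP2B6 promoter-luciferase construct. Compounds were tested at 15 concentrations over 24 h, with luminescence as the end point.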

[5] = target: Nuclear receptor subfamily 1 group I member 3 (Homo sapiens) (UniProt Q14994); experiment: qHTS assay to identify small molecule agonists of the constitutive androstane receptor (CAR) signaling pathway (AID 1224839); note: nearly all actives have a fitted effect of over 15% in size; note: potency is the fitted concentration of half-maximal effect
Outline: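 Double-stable HepG2 cells (hCAR, CYP2B6-2.2kb) seeded 4 h before compound addition. Exposure 24 h with 0.75 uM PK11195 final. Luciferase detected by ONE-Glo.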

[6] = qHTS assay to identify small molecule antagonists of the estrogen related receptor signaling pathway with the pleiotropic PPARgamma coactivator (PGC) from Tox21 10K library - cell viability counter screen (AID 1224840; active = well fitted cell-killing curve with a large enough effect in the repeat runs, not every such curve was filed as active; note: nearly all actives have a fitted effect of over 40% in size; note: potency is the fitted concentration of half-maximal effect)
Outline: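 Multiplexed viability counter screen in the PGC/ERR cell line: cells treated with DMSO-dissolved compounds for 17.5 hours at 37 C, then viability measured as CellTiter-Fluor fluorescence.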

[7] = target: Thyrotropin receptor (Homo sapiens) (UniProt P16473); experiment: qHTS assay to identify small molecule agonists of the thyroid stimulating hormone receptor (TSHR) signaling pathway (AID 1224843; calls by dose curve; note: nearly all actives have a fitted effect of over 45% in size)
Chain of Thyrotropin receptor (Homo sapiens) (P16473 whole entry, looked up): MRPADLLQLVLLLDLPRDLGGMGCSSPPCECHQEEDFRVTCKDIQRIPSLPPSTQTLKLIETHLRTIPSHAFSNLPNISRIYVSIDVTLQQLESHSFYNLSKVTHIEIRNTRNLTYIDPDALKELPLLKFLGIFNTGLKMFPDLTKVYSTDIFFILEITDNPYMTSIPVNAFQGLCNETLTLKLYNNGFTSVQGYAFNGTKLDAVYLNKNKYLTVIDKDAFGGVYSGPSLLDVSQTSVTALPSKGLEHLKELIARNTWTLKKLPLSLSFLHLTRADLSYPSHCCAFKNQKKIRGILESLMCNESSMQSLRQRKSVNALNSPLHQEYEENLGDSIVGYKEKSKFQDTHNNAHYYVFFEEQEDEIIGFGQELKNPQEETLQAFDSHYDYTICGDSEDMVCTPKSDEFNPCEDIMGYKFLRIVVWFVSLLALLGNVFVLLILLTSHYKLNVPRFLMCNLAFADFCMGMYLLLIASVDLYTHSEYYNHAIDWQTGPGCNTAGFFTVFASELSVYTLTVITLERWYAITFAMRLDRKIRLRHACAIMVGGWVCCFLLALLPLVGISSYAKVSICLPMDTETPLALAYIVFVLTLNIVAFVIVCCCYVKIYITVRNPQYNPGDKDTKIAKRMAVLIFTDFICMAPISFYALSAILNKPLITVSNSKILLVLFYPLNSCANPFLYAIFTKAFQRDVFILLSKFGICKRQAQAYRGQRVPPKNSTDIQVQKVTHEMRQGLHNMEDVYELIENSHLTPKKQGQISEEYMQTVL
Outline: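 A cell-based cAMP HTRF format was run in TSHR-transfected HEK293 cells, 800 per well. Treatment: 30 min, room temperature. Detection: 1 h with labelled cAMP and anti-cAMP cryptate. Concentration-response over 15 points, three replicates.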

[8] = qHTS assay to identify small molecule agonists of the hypoxia (HIF-1) signaling pathway - cell viability counter screen (AID 1224844; calls by dose curve; note: nearly all actives have a fitted effect of over 50% in size; note: potency is the fitted concentration of half-maximal effect)
Outline: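 Cytotoxicity was measured in parallel with the HRE-driven beta-lactamase readout: after 17 hrs of compound exposure at 37C, HRE-bla ME-180 cells received CellTiter-Glo and luminescence was recorded 30 min later.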

[9] = qHTS assay to identify small molecule agonists of H2AX (AID 1224845; active = well fitted activation curve with a large enough effect in the signal ratio in the repeat runs, not every such curve was filed as active; the % refers to the signal ratio; note: potency is the fitted concentration of half-maximal effect)
Outline: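 Phospho-H2AX Ser139 measured by HTRF (ex 320 nm; em 665 and 620 nm) after 24 hr antibody incubation. Compounds, 15 concentrations, 0.76% DMSO, were applied to CHO-K1 cells for 3hr at 37C before lysis.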

[10] = qHTS assay to identify small molecule agonists of the hypoxia (HIF-1) signaling pathway (AID 1224846; active = well fitted activation curve with a large enough effect in the signal ratio in the repeat runs, not every such curve was filed as active; the % refers to the signal ratio)
Outline: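 Compounds from the Tox21 10K library, dissolved in DMSO, are tested for induction of a hypoxia response element–controlled beta-lactamase reporter in ME-180 cells. Exposure lasts 17 hrs at 37C after a 5 hr settling period, followed by CCF4-AM FRET substrate.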

[11] = qHTS assay to identify small molecule agonists of H2AX - cell viability counter screen (AID 1224847; calls by dose curve; note: top concentration of the series differs between compounds; nearly all actives have a fitted effect of over 30% in size)
Outline: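 Quantitative HTS viability measurement: CHO-K1 wild-type cells in serum (10% FBS) medium, short 3 hr drug exposure at 37C with 0.76% DMSO, CellTiter-Glo luminescent detection.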

[12] = qHTS RealTime-Glo MT Cell Viability Assay in HepG2 cells - 24 hour (AID 1224867); note: nearly all actives have a fitted effect of over 50% in size
Outline: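 Compound treatment began 5 h after plating HepG2 cells (600/well) with NanoLuc luciferase and prosubstrate. Plates stayed at 37 C for 40 h; luminescence was captured at six time points, 0 h through 40 h.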

[13] = qHTS RealTime-Glo MT Cell Viability Assay in HEK293 cells - 32 hour (AID 1224868); note: nearly all actives have a fitted effect of over 50% in size; note: potency is the fitted concentration of half-maximal effect
Outline: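 Quantitative high-throughput screen of the Tox21 10K library in HEK293: cells and RealTime-Glo reagents plated together, compound added at 5 h, luminescence monitored through 40 h at 37 C.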

[14] = A CellTox Green Cytotoxicity Assay to monitor cytotoxicity in HEK293 cells - 0 hour (AID 1224869); note: nearly all actives have a fitted effect of over 50% in size
Outline: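 Cells (HEK293, 600/well) and dye reagent are dispensed together. After 5 h at 37 C, 23 nL compound is pinned in. Plates stay at 37 C for 40 h with fluorescence read at 0h, 8h, 16h, 24h, 32h and 40h.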

[15] = qHTS assay to identify small molecule antagonists of the estrogen related receptor signaling pathway with the pleiotropic PPARgamma coactivator (PGC) from Tox21 10K library (AID 1224841; call rule not given here; note: potency is the fitted concentration of half-maximal effect)
Outline: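 Steps: plate 2,000 PGC/ERR cells per well; incubate 6 h at 37 C with 5% CO2; transfer compounds from DMSO stocks by pin tool; incubate 18 h at 37 C; add One-Glo; measure luminescence 30 min later.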

[16] = qHTS assay to identify small molecule agonists of the estrogen related receptor signaling pathway with the pleiotropic PPARgamma coactivator (PGC) from Tox21 10K library (AID 1224842); note: nearly all actives have a fitted effect of over 15% in size
Outline: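 Luminescence from One-Glo (30 min, room temperature) measured after PGC/ERR cells had 18 h at 37 C with pinned compound (23 nL in DMSO). Cells had been seeded at 2,000 per well and pre-incubated 6 h.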

[17] = qHTS assay to identify small molecule antagonists of the estrogen related receptor (ERR) signaling pathway from Tox21 library (AID 1224848); note: nearly all actives have a fitted effect of over 50% in size; note: potency is the fitted concentration of half-maximal effect
Outline: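 ERR cell line, 2,000 cells/well. 6 h settle, then compound (DMSO) added; 18 h at 37 C; ONE-Glo luminescence after 30 min RT.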

[18] = qHTS assay to identify small molecule agonists of the estrogen related receptor (ERR) signaling pathway from Tox21 library (AID 1224849; calls by dose curve; note: nearly all actives have a fitted effect of over 15% in size); details: ERR reporter cell line, ONE-Glo luciferase, 18 h
Outline: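 Cells carrying the ERR reporter were plated and allowed to settle for 6 h, exposed to library compounds for 18 h at 37 C, then lysed with ONE-Glo and luminescence measured.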

[19] = qHTS assay to identify small molecule agonists of the constitutive androstane receptor (CAR) signaling pathway - cell viability counter screen (AID 1224836); note: nearly all actives have a fitted effect of over 45% in size
Outline: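 Using CellTiter-Fluor, viability of HepG2 cells harbouring hCAR and CYP2B6-2.2kb was measured following 23 h incubation with a 15-concentration compound series plus PK11195 (0.75 uM final).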

Compound | Potency [1] | Potency [2] | Potency [3] | Potency [4] | Potency [5] | Potency [6] | Potency [7] | Potency [8] | Potency [9] | outcome [10] | Potency [11] | outcome [12] | Potency [13] | Potency [14] | Potency [15] | Potency [16] | Potency [17] | activity change, positive = activation ([18]; at 92.4 µM (top of the series)) | Potency [19] | activity change, positive = activation ([18]; at 42.5 µM (top of the series))
O=C/C=C/c1ccccc1 | inactive | inactive and 44.8 µM (active) | inactive | inactive | inactive | inactive | inactive | inactive | inactive | inactive | inactive | inactive | inactive | inactive |  |  |  |  |  | 
Nc1cccc(Cl)c1 | inactive | inactive | inactive | inactive | inactive | inactive | inactive | inactive | inactive | inactive | inactive | inactive | inactive and 21.9 µM (active) | inactive | inactive | inactive | inactive | 7.3% (inactive) and -16.4% (inactive) |  | 
Nc1nc(N)nc(NC2CC2)n1 | inactive | inactive | inactive |  |  | inactive | inactive | inactive | inactive | inactive | inactive | inactive | inactive | inactive | inactive | inactive | inactive | -4.5% (inactive) and 0.923% (inactive) | inactive | 7.96% (inactive)
O=[N+]([O-])c1cc([As](=O)(O)O)ccc1O | 60.7 µM (active) | inactive | inactive |  |  | inactive | inactive | inactive | inactive | inactive | inactive | inactive | inactive | inactive | inactive | inactive | inactive | -21.2% (inactive) and 4.02% (inactive) | inactive | -1.93% (inactive)
CNC(=O)Oc1cccc2ccccc12 | inactive | inactive | inactive | inactive | 61.1 µM (active) and inactive | inactive | inactive | inactive | 99.8 µM (active) and inactive | inactive | inactive | inactive | inactive | inactive |  |  |  |  |  | 
C/C=C/c1ccc2c(c1)OCO2 | inactive | inactive | inactive | inactive | inactive | inactive | inactive | inactive | inactive | inactive | inactive | inactive | inactive | inactive |  |  |  |  |  | 
Cc1ccc(N=C=O)cc1N=C=O | inactive | 40.9 µM (active) and 63.1 µM (active) and inactive | inactive | inactive | inactive | inactive |  | 24.5 µM (active) and inactive | inactive | inactive | inactive | inactive | inactive | inactive | inactive | inactive | inactive | 1.23% (inactive) and -0.244% (inactive) and 4.95% (inactive) |  | 
O=S(=O)(O)OOS(=O)(=O)O | inactive | inactive | inactive |  |  | inactive |  | inactive | inactive | inactive | inactive | inactive | inactive | inactive |  |  |  |  | inactive | 
CC(=O)C1CCOC1=O (stereo not given) | inactive | inactive | inactive |  |  | inactive | inactive | inactive | inactive | inactive | inactive | inactive | inactive | inactive |  |  |  |  | inactive | 
O=C(O)c1cc(Oc2ccc(C(F)(F)F)cc2Cl)ccc1[N+](=O)[O-] | inactive | inactive | inactive |  |  | inactive | inactive | inactive | inactive | inactive | inactive | inactive | inactive | inactive | inactive and 68.9 µM (active) | inactive | inactive | -1% (inactive) and -14.6% (inactive) and -4.43% (inactive) | inactive | 9.01% (inactive)
CCCCCCCCCCCCCCCCCC(=O)O | inactive | 70.5 µM (active) and inactive | inactive |  |  | inactive |  | inactive | inactive | inactive | inactive | inactive | inactive | inactive |  |  |  |  | inactive | 
COS(=O)(=O)OC | inactive | inactive | inactive |  |  | inactive |  | inactive | inactive | inactive | inactive | inactive | inactive | inactive |  |  |  |  | inactive | 
C=C(C)C(=O)OCC(CC)CCCC (stereo not given) | 55.5 µM (active) and inactive | inactive | inactive |  |  | 39.3 µM (active) and inactive | inactive | inactive | inactive | inactive | inactive | inactive | inactive | inactive | 31.2 µM (active) and inactive | inactive | 24.8 µM (active) and inactive | -78.2% (inactive) and 4.6% (inactive) | inactive | 
COP(=S)(OC)SCN1C(=O)c2ccccc2C1=O | inactive | 71.5 µM (active) and 63.3 µM (active) and inactive | inactive |  |  | inactive | inactive | inactive | inactive | inactive | inactive | inactive | inactive | inactive |  |  |  |  | inactive | 
O=C(O)Cc1ccccc1 | inactive | inactive | inactive | inactive | inactive | inactive |  | inactive | inactive | inactive | inactive | inactive | inactive | inactive | inactive | inactive | inactive | -3.48% (inactive) |  | -0.0869% (inactive)
Cc1cc(O)ccc1Cl | inactive | inactive | inactive |  |  | inactive | inactive | inactive | inactive | inactive | inactive | inactive | inactive | inactive | inactive | inactive | inactive | 0.807% (inactive) and 6.83% (inactive) |  | 6.83% (inactive)
